Sampled rows, rich in hits. Any-hit rate of the full collection: about 17%.
TDP1 cell CPT: qHTS for Inhibitors of human tyrosyl-DNA phosphodiesterase 1 (TDP1): qHTS in cells in presence of CPT; chicken DT40 Tdp1-/-;hTDP1 cells + 20 nM CPT, ATP luminescence, 48 h; Potency, µM (doses to about 46.2 µM), for inactives: at the highest dose activity change, negative = growth inhibition, actives largely listed as inhibitors; actives 12% (n = 420,000); AID 686979, 2013; further: on the % scale 0 is the no-effect control and ±100 the full control effect; nearly all actives have a fitted effect of over 55% in size
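Cell growth measured by CellTiter-Glo luminescence after a minimum 48 h, 37 C compound exposure with 20 nM CPT in Tdp1-knockout DT40 cells stably expressing hTDP1, seeded 400/well; qHTS titration format.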
TDP1 inh: qHTS Assay for Inhibitors of Tyrosyl-DNA Phosphodiesterase (TDP1). Tyrosyl-DNA phosphodiesterase 1 (Homo sapiens), Q9NUW8. recombinant TDP1, AlphaScreen DNA substrate cleavage. Potency, µM (series often up to 130 µM), for inactives: top-dose activity change, negative = inhibition, hits mostly inhibitors. actives 0.28% (n = 350,000). AID 485290, 2010; further: on the % scale 0 is the no-effect control and ±100 the full control effect; nearly all actives have a fitted effect of over 40% in size
Target sequence (Q9NUW8 whole entry, looked up): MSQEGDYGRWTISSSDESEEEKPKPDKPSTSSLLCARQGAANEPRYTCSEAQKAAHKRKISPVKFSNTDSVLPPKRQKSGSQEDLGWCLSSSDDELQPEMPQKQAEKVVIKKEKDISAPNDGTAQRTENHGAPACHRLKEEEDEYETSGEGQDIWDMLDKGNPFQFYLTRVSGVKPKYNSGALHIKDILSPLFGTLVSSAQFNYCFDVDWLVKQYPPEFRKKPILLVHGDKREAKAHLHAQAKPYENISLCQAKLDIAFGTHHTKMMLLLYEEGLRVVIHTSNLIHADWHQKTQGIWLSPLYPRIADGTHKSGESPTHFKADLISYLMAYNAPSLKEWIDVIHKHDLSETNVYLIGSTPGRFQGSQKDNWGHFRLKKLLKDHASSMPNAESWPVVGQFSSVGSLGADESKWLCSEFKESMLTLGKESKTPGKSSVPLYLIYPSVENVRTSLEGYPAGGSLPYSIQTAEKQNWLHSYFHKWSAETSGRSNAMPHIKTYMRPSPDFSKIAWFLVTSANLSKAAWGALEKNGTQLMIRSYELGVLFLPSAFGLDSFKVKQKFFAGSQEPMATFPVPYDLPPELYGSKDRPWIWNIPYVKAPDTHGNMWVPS
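Recombinant E. coli-expressed Tdp1 (1 nM) preincubated with compound 15 min at RT, then 5'-biotin/3'-phosphotyrosine-FITC DNA substrate (15 nM) added for 5 min. AlphaScreen beads (10 ug/ml) added, 10 min RT; tyrosine-FITC cleavage read as signal loss.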
ClpP mod: qHTS Assay for Activators of ClpP | purified B. subtilis ClpP, FRET peptide cleavage, 20 min | Potency, µM (top dose mostly 57.5 µM), without a hit: top-dose activity change, negative = active | actives 1.9% (n = 340,000) | AID 651965, 2013; active means well fitted falling curve with a large enough effect; inconclusive means small, poorly fitted or top-dose-only effect; inactive means no such curve, though single readings can be large or run the other way; further: the source files actives as falling curves though it sought activators and does not explain the sign; nearly all actives have a fitted effect of over 65% in size
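FRET quenching reversal measured ClpP activation: 10 microg/mL B. subtilis ClpP at pH 8 with the FRET-FV decapeptide, read at 430 nm after 320 nm excitation. The 20-min minus 0-min signal was scaled between DMSO/no-enzyme wells and ADEP (5.8 microM final).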
TDP1 cell noCPT: qHTS for Inhibitors of human tyrosyl-DNA phosphodiesterase 1 (TDP1): qHTS in cells in absence of CPT; DT40 Tdp1-/- hTDP1 cells, no CPT, ATP luminescence, 48 h; Potency, µM (series often up to 46.2 µM), without a hit: at the top dose activity change, negative = growth inhibition, usual class: inhibitors; actives 15% (n = 420,000); further: on the % scale 0 is the no-effect control and ±100 the full control effect; nearly all actives have a fitted effect of over 55% in size
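A cellular qHTS used chicken DT40 cells lacking endogenous Tdp1 but carrying stably transfected human TDP1. Compounds were applied without camptothecin, and cell growth kinetics were judged by ATP-dependent luminescence after ≥48 hr.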
* marks the source's active call; other numbers are inactive results; ? = inconclusive; nt = not tested or not shown; ! = not confirmed by another sample; [ ] = remark or other dose. Unless noted, the call rests on the fitted dose curve; in most records, active means well fitted curve in the direction sought with a large enough effect; inconclusive means small, poorly fitted or top-dose-only effect, or another doubt; inactive means no such curve, though single readings can be large; an effect the other way counts as inactive or inconclusive. Potency means the concentration at half of the fitted maximal effect.

SMILES	TDP1 cell CPT	TDP1 inh	ClpP mod	TDP1 cell noCPT
COc1ccc(S(=O)(=O)N(CC(N)=O)C2CCCCC2)cc1Cl	23µM*	5%	-2%	?
COc1ccc2nc(NC(=O)CCc3cc(OC)c(OC)c(OC)c3)sc2c1	?	5%	nt	21µM*
CCCn1c(CCC(=O)Nc2cccc(CC)c2)nc2cccnc21	16µM*	4%	-11%	?
O=S(=O)(c1ccc(F)cc1)N(Cc1nc(-c2ccccc2)no1)C1CCCCC1	?	-11%	-1%	16µM*
Cc1ccc(-c2nn(-c3ccccc3)cc2/C=C/C(=O)OCC(=O)NC2CC2)o1	21µM*	5%	4%	?
N[C@@H](C(=O)O)c1ccc(C(=O)O)c(C(=O)O)c1	-7%	40µM*!	nt	-14%
CCOC(=O)c1cnc2ccccc2c1Nc1cccc(OC)c1	?	0%	-1%	16µM*
O=S(=O)(O)Sc1ccccc1	23µM*	nt	-2%	21µM*
O=C(CSc1nc(=O)n2ccccc2n1)NC1CCCCC1	5%	-4%	1%	-1%
O=C(COc1ccccc1F)Nc1nnc(SCc2cc(=O)n3ccccc3n2)s1	1%	0%	-6%	-3%
CC[C@H](C)[C@@H](CN[C@H](C)CNC)NCCC(c1ccccc1)c1ccccc1	5.2µM*	nt	2%	3.7µM*
COc1ccc2oc(=O)c(C(=O)Nc3cccc(C(C)=O)c3)cc2c1	-3%	nt	0%	-15%
COc1cc(OC)cc(-n2c(=O)c3sccc3n(Cc3ccc(F)cc3)c2=O)c1	-19%	0%	-1%	?
CCCSc1nsc(NC(=O)CC)n1	-13%	0%	nt	?
CN1CCN(c2ccc(C(=O)c3ccc(Br)cc3)cc2[N+](=O)[O-])CC1	?	9%	nt	15µM*
CN(Cc1cc(-c2ccccc2)on1)C(=O)c1cc(COc2c(F)cccc2F)on1	10µM*	0%	-2%	?
COCCCNC(=O)C(C)N1c2cccc3cccc(c23)S1(=O)=O (centres undefined)	21µM*	nt	0%	21µM*
CCN(CC)CCNC(=O)c1ccc(Sc2ccc(C)cc2)c(NC(C)=O)c1	4%	6%	nt	-20%
CCN(CC)Cc1c(O)ccc2c([N+](=O)[O-])c(C)n(-c3ccc(OC)cc3)c12	7.3µM*	0%	1%	16µM*
CC(C)Nc1ncnc2c1ncn2[C@H]1CN(Cc2ccco2)C[C@@H](CO)O1	-27%	nt	1%	-5%
O=C1CCN(C(=O)c2cccs2)c2ccccc21	4%	3%	nt	-17%
CCOC(=O)c1ccc(CN(Cc2ccc(F)cc2)S(=O)(=O)c2ccc(F)cc2)cc1	-15%	3%	-4%	?
COC(=O)[C@@H]1CC[C@H](C)[C@@H](c2ccc(C)cc2)N1C(=O)c1ccc(/C=N\OC[C@@H]2O[C@H](c3ccccc3)C=C[C@@H]2Oc2ccc(OC)cc2)cc1	nt	9%[21 µM]	nt	nt
COc1ccc(Br)cc1CNC(=O)CCc1nc(-c2ccc(C)cc2)no1	-22%	5%	2%	?
CN(c1ccccc1)S(=O)(=O)c1ccc(Cl)c(C(=O)Nc2ccc(N3CCOCC3)cc2)c1	3.3µM*	1%	nt	1.6µM*
SMILES	TDP1 cell CPT	TDP1 inh	ClpP mod	TDP1 cell noCPT
CC1CCN(CCCOc2ccc(Br)cc2Cl)CC1	-12%	-7%	nt	-26%
CCNc1ncc2nc(-c3ccc(F)cc3)c(=O)n(-c3ccccc3)c2n1	4%	nt	nt	-1%
COc1cccc2cc(C(=O)NCc3ccccn3)c(=O)oc12	-12%	2%	-2%	-1%
CCCC(=O)Nc1ccccc1OCc1cc(=O)n2cc(C)ccc2n1	-6%	-3%	28µM*	?
COc1ccc(CCNc2ncnc3c2nnn3C)cc1OC	?	5%	1%	?
Cc1ccc(CNC(=O)C(=O)NCC2OCCCN2S(=O)(=O)c2ccc(F)cc2)cc1 (centres undefined)	-18%	2%	1%	-23%
CC1(C)CC(=O)C(=Cc2cn(-c3ccccc3)nc2-c2ccc(Cl)cc2)C(=O)C1	9.2µM*	-2%	-4%	21µM*

Bioassay records as filed in PubChem.
